Laboratory results reported in PubChem BioAssay (NCATS).
Records with an inconclusive call do not appear. A call without a number means that no potency is given here. The source made the active and inactive calls. The call rests on the fitted dose curve; in most records, active means well fitted cell-killing curve with a large enough effect; inconclusive means small, poorly fitted or top-dose-only effect; inactive means flat fitted curve, though single readings scatter.

Columns and labels:
[1] = Cell Viability - LYMP2-023 (AID 975);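 further: cellular ATP measured by luciferase luminescence as viability proxy; series mostly up to about 92 µM; nearly all actives have a fitted effect of over 55% in size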
How it was run: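 Human lymphoblastoid cells (2500/well) were preincubated 5 hr at 37 C, then exposed to compounds for 24 hr at 37 C in complete medium. Cellular ATP was read by CellTiter-Glo luminescence, and AC50 came from Hill-equation fits.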

[2] = Cell Viability - LYMP2-025 (AID 976); further: series mostly up to about 92 µM
How it was run: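 Human lymphoblastoid LYMP2-025 cells (2500/well) were pre-incubated 5 hr at 37 C, then treated with compounds for 24 hr at 37 C in complete medium. Viability was read as intracellular ATP by CellTiter-Glo luminescence; AC50 from Hill fits.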

[3] = Cell Viability - LYMP2-002 (AID 977); further: series mostly up to about 92 µM
How it was run: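 Human lymphoblastoid LYMP2-002 cells, 2500 per well, exposed to compounds for 24 h at 37 C in complete medium; viability read as intracellular ATP by CellTiter-Glo luminescence, AC50 from Hill fits.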

[4] = Cell Viability - LYMP2-006 (AID 978); further: series mostly up to about 92 µM; nearly all actives have a fitted effect of over 60% in size
How it was run: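 Potency values are Hill-fit AC50s for decreases in intracellular ATP (CellTiter-Glo luminescence). LYMP2-006 lymphoblastoid cells, 2500 per well, were exposed to compound in complete culture medium for 24 hr at 37 C.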

[5] = Cell Viability - LYMP2-007 (AID 979);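 further: cells exposed to compound for 24 h before reading; nearly all actives have a fitted effect of over 60% in size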
How it was run: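 Human lymphoblastoid cells (2500/well) were plated in complete medium, incubated 5 hr at 37 C, then exposed to compounds for 24 hr at 37 C. Intracellular ATP was read by CellTiter-Glo luminescence after 30 min at room temperature; AC50 from Hill fits.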

[6] = Cell Viability - LYMP2-008 (AID 980); further: nearly all actives have a fitted effect of over 60% in size
How it was run: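 Human lymphoblastoid cells (2500/well) were plated, held 5 hr at 37 C, then exposed to compounds for 24 hr at 37 C in complete medium. Intracellular ATP was read by CellTiter-Glo luminescence; AC50 from Hill-fitted concentration-response.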

[7] = Cell Viability - LYMP2-010 (AID 981); further: nearly all actives have a fitted effect of over 55% in size; further: potency means the concentration at half of the fitted maximal effect
How it was run: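 Human lymphoblastoid LYMP2-010 cells (2500/well) were preincubated 5 hr at 37 C, then exposed to compounds for 24 hr at 37 C in complete medium. Intracellular ATP was measured by CellTiter-Glo luminescence after 30 min at room temperature; AC50 from Hill-fitted concentration-response.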

[8] = Cell Viability - LYMP2-012 (AID 982);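 further: cellular ATP by luciferase luminescence where a drop means cytotoxicity; cells exposed to compound for one day before reading; nearly all actives have a fitted effect of over 55% in size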
[9] = Cell Viability - LYMP2-014 (AID 983); further: series mostly up to about 92 µM; nearly all actives have a fitted effect of over 50% in size
How it was run: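 Human lymphoblastoid cells (2500/well) were pre-incubated 5 hr at 37 C, then exposed to compounds in complete medium for 24 hr at 37 C. Intracellular ATP was read by CellTiter-Glo luminescence after 30 min at room temperature; AC50 from Hill fits.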

[10] = Cell Viability - LYMP2-016 (AID 984); further: nearly all actives have a fitted effect of over 55% in size
How it was run: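 Cytotoxicity was scored by luminescent ATP content (CellTiter-Glo) after 24 h compound exposure at 37 C of a human lymphoblastoid line at 2500 cells/well. Concentration-response data were fitted to the Hill equation for AC50.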

Row | Structure (SMILES) | outcome [1] | outcome [2] | outcome [3] | outcome [4] | outcome [5] | outcome [6] | Potency [7] | outcome [8] | outcome [9] | outcome [10]
1 | CCCC(CCC)C(=O)O | inactive | inactive | inactive | inactive | inactive | inactive | inactive | inactive | inactive | inactive
2 | O=c1[nH]cnc2[nH]ncc12 | inactive | – | inactive | inactive | inactive | inactive | inactive | inactive | inactive | inactive
3 | CC(=O)Oc1ccccc1C(=O)O | inactive | inactive | inactive | inactive | inactive | inactive | inactive | inactive | inactive | inactive
4 | NS(=O)(=O)c1cc2c(cc1Cl)NC=NS2(=O)=O | inactive | inactive | inactive | inactive | inactive | inactive | inactive | inactive | inactive | inactive
5 | NC(=O)c1cnccn1 | inactive | inactive | inactive | inactive | inactive | inactive | inactive | inactive | inactive | inactive
6 | Cn1cnc([N+](=O)[O-])c1Sc1ncnc2nc[nH]c12 | – | inactive | inactive | – | – | – | 39.8 µM (active) | – | inactive | –
7 | NC(N)=NC(=O)c1nc(Cl)c(N)nc1N | inactive | inactive | inactive | inactive | inactive | inactive | – | inactive | inactive | inactive
